Among the data in ChEMBL document CHEMBL1157539, “Thousands of chemical starting points for antimalarial lead identification” (Nature, 2010) are Inhibition values, retold here.

SMILES strings stand for the structures.

Holding throughout (format): functional
Assay [1] deals with Plasmodium falciparum. The assay can be described thus: GSK_TCMDC: Inhibition of Plasmodium falciparum 3D7 in whole red blood cells, using parasite LDH activity as an index of growth. Test compounds present at 2uM.
The test system of assay [2] is Plasmodium falciparum. The assay can be described thus: GSK_TCMDC: Inhibition of Plasmodium falciparum Dd2 in whole red blood cells, using parasite LDH activity as an index of growth. Test compounds present at 2uM.
The subject of a further assay is HepG2. Put plainly: GSK_TCMDC: Percent inhibition of human HepG2 cell line. Test compounds present at 10uM.

As a reminder, the Inhibition is the drop in the measured response relative to a control, in per cent. Read a high Inhibition as a response far below the control.

On to `Cc1cc(N(C)C2CCN(C)C2)nc(Nc2ccccc2Cl)n1` (configuration not stated), for which the Inhibition with Plasmodium falciparum [1] turned out to be 100%; in the assay with Plasmodium falciparum [2] it was 84%; in the assay on HepG2 it was 1%.

`Cc1noc(C)c1-c1cccc(CNCc2ccc(-c3cccc(-c4nc5cc(C(F)(F)F)ccc5[nH]4)c3)cc2)c1.O=C(O)C(F)(F)F`: the Inhibition with Plasmodium falciparum [1] was found to be 100%; with Plasmodium falciparum [2], 97%; with HepG2, 37%.

Turning to `CCN(CC)Cc1cc(Nc2c3ccc(Cl)cc3nc3cccc(OC)c23)ccc1O.Cl`, the Inhibition with Plasmodium falciparum [1] is recorded as 100%; in the assay with Plasmodium falciparum [2], 98%; with HepG2, 8%.

Turning to `COc1cccc(NC(=O)CSc2nc(-c3ccccc3Cl)ns2)c1`, the Inhibition in the assay with Plasmodium falciparum [1] was determined as 99%; in the assay on Plasmodium falciparum [2], 100%; in the assay on HepG2, 7%.

As to `O=C(Nc1ccc(-c2nc3ccccc3[nH]2)cc1)C1CCN(Cc2ccc(F)cc2)CC1`, the Inhibition with Plasmodium falciparum [1] was found to be 100%; in the assay on Plasmodium falciparum [2] it was 91%; with HepG2, 13%.

Turning to `COC(=O)c1cccc(N2CCN(CCCNC(=O)/C(=C/C=C/c3cc4cc(Cl)c(Cl)cc4[nH]3)OC)CC2)c1.Cl`, the Inhibition with Plasmodium falciparum [1] stood at 100%; with Plasmodium falciparum [2], 59%; in the assay with HepG2 it was 38%.

`Cc1cc(O)c(-c2cccc(Oc3ccc(Cl)cc3)c2)c(C)n1`: the Inhibition is reported as 96% with Plasmodium falciparum [1], 95% in the assay with Plasmodium falciparum [2] and 0% in the assay with HepG2.

In the case of `COc1cc2nc(N3CCN(c4nc(N)c5cc(OC)c(OC)cc5n4)CC3)nc(N)c2cc1OC`, the figures for the Inhibition in the assay on Plasmodium falciparum [1], in the assay on Plasmodium falciparum [2] and in the assay with HepG2 were 100%, 99% and 13%, respectively.

Regarding `Cl.O=C(/C=C/c1ccc(Cl)c(Cl)c1)N1CCC(CN2CCC(c3c[nH]c4ncccc34)CC2)CC1`, the results for the Inhibition in the assay with Plasmodium falciparum [1], in the assay on Plasmodium falciparum [2] and in the assay on HepG2 were 84%, 20% and 38%, respectively.

With `O=C(O)C(F)(F)F.O=C1COC(c2ccccc2)(c2ccccc2)CN1CC1CCN(Cc2ccc(O)cc2Cl)C1` (configuration not stated), the Inhibition in the assay on Plasmodium falciparum [1] is on record as 85%; with Plasmodium falciparum [2] it was 81%; in the assay with HepG2 it was 53%.

With `O=C(NCCN1CCCCC1)c1cccc(Nc2nccc(Nc3ccc(Oc4ccccc4)cc3)n2)c1`, the Inhibition in the assay on Plasmodium falciparum [1] came out at 99%; with Plasmodium falciparum [2], 86%; in the assay with HepG2, 50%.

For the molecule `Cc1cc(N2CCN(C(=O)OC(C)(C)C)CC2)ccc1N`, the Inhibition in the assay on Plasmodium falciparum [1] is 92%; in the assay on Plasmodium falciparum [2], 38%; with HepG2, 11%.

Take `CCCC(=O)NC(NC(=S)Nc1ccc([N+](=O)[O-])cc1)C(Cl)(Cl)Cl` (configuration not stated): the Inhibition is 93% with Plasmodium falciparum [1], 14% in the assay with Plasmodium falciparum [2] and 10% in the assay with HepG2.

With `Cl.Clc1ccc(OC2CCC(Cn3ccnc3)(c3ccc(Cl)cc3Cl)CC2)c(Cl)c1` (configuration not stated), the Inhibition in the assay on Plasmodium falciparum [1] was found to be 98%; in the assay with Plasmodium falciparum [2], 86%; with HepG2 it was 4%.

`O=C(N[C@H]1CCN(CCc2ccc(O[C@H]3CCNC3)c(Cl)c2)C1)c1ccc(Cl)c(Cl)c1.O=C(O)C(F)(F)F`: the Inhibition with Plasmodium falciparum [1] turned out to be 100%; with Plasmodium falciparum [2], 0%; in the assay on HepG2, 26%.

For `CC(C)CCN1CCC(Oc2ccc(NC(=O)c3cccs3)cc2Cl)C1.O=C(O)C(F)(F)F` (configuration not stated), the Inhibition in the assay with Plasmodium falciparum [1] stood at 94%; in the assay on Plasmodium falciparum [2], 93%; in the assay with HepG2, 17%.

Consider `Fc1ccc2[nH]c(-c3ccc(-c4ccc(CNCc5cnn(-c6ccccc6)n5)cc4)cc3)nc2c1.O=C(O)C(F)(F)F`, for which the Inhibition in the assay on Plasmodium falciparum [1] worked out at 98%; with Plasmodium falciparum [2], 47%; with HepG2, 41%.

Consider `COc1ccc2nccc(NCC3(O)CCC(NCc4cc5c(cn4)OCCO5)CC3)c2n1.Cl` (configuration not stated), for which the Inhibition was determined as 99% in the assay with Plasmodium falciparum [1], 23% with Plasmodium falciparum [2] and 15% in the assay with HepG2.

For the molecule `CCc1sc(-c2ccc(C(C)(C)C)cc2)nc1C(=O)NCCCN1CCCC1=O`, the figures for the Inhibition with Plasmodium falciparum [1], in the assay with Plasmodium falciparum [2] and with HepG2 were 84%, 69% and 0%, respectively.

With `N#Cc1ccc(N(CCOc2ccc3c(c2)CCC(=O)N3)Cc2ccccc2C(F)(F)F)cc1C(F)(F)F`, the Inhibition in the assay on Plasmodium falciparum [1] was determined as 98%; with Plasmodium falciparum [2], 64%; with HepG2 it was 19%.

As for `CCOC(=O)c1ccc(NC(=O)Nc2ccc(-c3cccc(-c4nc5cccc(C)c5[nH]4)c3)cc2)cc1`, the Inhibition in the assay on Plasmodium falciparum [1] was 100%; in the assay on Plasmodium falciparum [2], 100%; in the assay on HepG2 it was 91%.

With `Cc1ccc(C)c(NC(=O)Nc2ccc(C)c(-c3ccc(C(=O)Nc4ccncc4)cc3)c2)c1`, the values for the Inhibition in the assay on Plasmodium falciparum [1], with Plasmodium falciparum [2] and in the assay on HepG2 were 98%, 59% and 46%, respectively.

Consider `COc1cccc(-c2ccc3c(-c4ccc(F)cc4)cnc(N)c3c2)c1.O=CO`, for which the Inhibition with Plasmodium falciparum [1] turned out to be 100%; in the assay on Plasmodium falciparum [2], 70%; in the assay on HepG2, 27%.

Turning to `Cl.N=C(N)NN=Cc1ccc2c(ccc3ccccc32)c1`, the Inhibition amounted to 100% in the assay with Plasmodium falciparum [1], 68% in the assay with Plasmodium falciparum [2] and 9% in the assay on HepG2.

With `CN(CCN1CCCC1)c1nc2cc(-n3cnc4cc(-c5ccc(Cl)cc5)sc4c3=O)ccc2[nH]1.CS(=O)(=O)O`, the Inhibition was 93% in the assay on Plasmodium falciparum [1], 15% in the assay with Plasmodium falciparum [2] and 76% in the assay on HepG2.

Regarding `Cc1ccc(O)cc1Nc1ccnc2cc(-c3nccs3)ccc12.Cl`, the Inhibition with Plasmodium falciparum [1] is reported as 100%; in the assay with Plasmodium falciparum [2], 83%; with HepG2, 63%.

For `CC(C)NCc1ccc(-c2cccc(NC(=O)c3ccc(Cl)cc3)c2)cc1.O=C(O)C(F)(F)F`, the Inhibition in the assay on Plasmodium falciparum [1] is listed as 100%; with Plasmodium falciparum [2] it was 82%; in the assay on HepG2 it was 20%.

For `N#Cc1cccc(C(=O)Nc2cccc(-c3ccc(CN4CCCC4)cc3)c2)c1.O=C(O)C(F)(F)F`, the Inhibition in the assay with Plasmodium falciparum [1] turned out to be 98%; in the assay with Plasmodium falciparum [2], 42%; in the assay with HepG2, 11%.

With `COC(=O)c1ccc(C2OC3(C(=O)c4ccccc4C3=O)C(OC)=C2Cl)cc1C(C)=O` (configuration not stated), the Inhibition was 99% with Plasmodium falciparum [1], 85% in the assay on Plasmodium falciparum [2] and 0% in the assay with HepG2.
